An excerpt weighted towards active compounds, which were near 2.1% of everything screened.
TDP43 rescue: qHTS of TDP-43 Inhibitors; TDP-43 expressing yeast growth rescue, BacTiter-Glo, 24 h; Potency, µM (series often up to 46.1 µM), inactives show at the top dose growth rescue (activation), hits mostly activators; actives 1.8% (n = 410,000); also: % of control where 0% means no effect; nearly all actives have a fitted effect of over 50% in size
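Readout is BacTiter-Glo luminescence of cell growth, so inhibitors register as activators. TDP-43-expressing yeast at OD600=0.02 in galactose medium, after raffinose pregrowth to mid-log, were incubated with compound for 24 hr at 30 deg C.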
FUS yeast rescue: qHTS for Suppressors of FUS Proteinopathy: Primary screen using FUS-linked yeast assay; S. cerevisiae FUS-expressing, growth rescue, OD600, 24 h; Potency, µM (titrated, usually from 76.6 µM), most hits filed as activators; actives 0.24% (n = 390,000); AID 1347120, 2019;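 also: plate controls were DMSO vehicle for no effect and reference control for full effect; nearly all actives have a fitted effect of over 55% in size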
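Yeast FUS proteinopathy model; galactose-induced FUS (2%), starting OD 0.005. Cpds in dilution series, 24hr, 30C, 99% humidity. Abs 600 nm growth. Pos ctrl CP55940 (top 92uM final); neg ctrl DMSO.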
Abeta yeast res: qHTS for compounds that reverse cellular toxicity of Amyloid beta (A-beta) peptide in yeast: Primary Screen; Potency, µM (series often up to 46.1 µM), hits mostly activators; actives 0.063% (n = 410,000); yeast expressing A-beta42, growth rescue, OD600, 48 h; response scale: 0% DMSO, 100% iron-clioquinol control; AID 1347071, 2019; also: nearly all actives have a fitted effect of over 55% in size
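Yeast growth medium received pinned compounds, then yeast cells expressing toxic A-beta were added; plates incubated at 30 C for 48 hr. Growth read as absorbance at 600 nm, normalized to DMSO and equimolar FeCl3 plus clioquinol controls.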
aSyn yeast inh: qHTS of alpha-syn Inhibitors; Yeast expressing alpha-synuclein, growth rescue, BacTiter-Glo, 24 h; Potency, µM (series often up to 46.1 µM), without a hit: at the highest dose growth rescue (activation), actives largely listed as activators; actives 0.14% (n = 370,000); AID 652106, 2013; also: % of control where 0% means no effect; nearly all actives have a fitted effect of over 65% in size
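Galactose-induced alpha-syn yeast (OD600=0.02, raffinose-pregrown) + pinned cpd, 24 hr, 30 deg C; growth by BacTiter-Glo luminescence. Growth restoration scores as activation.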
* = called active by the depositor; i = inactive; ? = inconclusive; / = not tested or not shown; ! = not confirmed by another sample; [ ] = another dose, or the depositor's remark. Calls follow the shape of the dose curve; as a rule, active = well fitted curve in the direction sought with a large enough effect; inconclusive = small, poorly fitted or top-dose-only effect, or another doubt; inactive = no such curve, though single readings can be large; an effect the other way counts as inactive or inconclusive. Potency is read from the fitted curve at half-maximal effect.

SMILES	TDP43 rescue	FUS yeast rescue	Abeta yeast res	aSyn yeast inh
CCc1ccc2c(c1)c(=O)c(C(=O)c1ccccc1)cn2CC(=O)Nc1ccc(C)c(Cl)c1	17%	i	i	/
O=C(c1ccco1)N1CCN(c2ncnc3scc(-c4ccc(F)cc4)c23)CC1	18µM*	i	i	12%
CC(=O)c1ccc(NC(=O)C2CCC(CNS(=O)(=O)c3ccc4c(c3)CCCC(=O)N4)CC2)cc1 (stereo not drawn)	20%	i	i	/
CC(C)(C)c1ccc(OCCC(=O)Nc2ccc(N3CCOCC3)cc2N2CCOCC2)cc1	8%	40µM*	i	2%
Cc1cc2oc(=O)cc(-c3ccccc3)c2c(C)c1-c1ccc(O)cc1	14µM*	?	i	-54%
COc1ccc(CCNC(=O)Cn2nc(-c3ccccc3)ccc2=O)cc1	/	i	/	/
CCc1ccc(CN(Cc2ccco2)c2cnc(S(C)(=O)=O)nc2C(=O)Nc2ccc(C)c(Cl)c2)cc1	17%	i	i	/
CCOC(=O)C(C(=O)OCC)C(c1ccccc1)N1CCN(c2ccccc2)CC1 (stereo not drawn)	13µM*	i	i	11%
COc1cc(/C=C2/C(=O)ON=C2C)cc(Cl)c1O	6%	i	?	-10%
COc1ccc(OCc2ccc(-c3nc(C#N)c(NCc4ccc(F)cc4)o3)o2)cc1	0%	i	i	/
COc1ccc(C2=CC(=O)C[C@H](c3ccc(F)cc3)C2)cc1F	22µM*	?	i	8%
COc1ccc(CNC(=O)CCCN2C(=O)CSc3c2c(C)nn3-c2ccccc2)cc1	22µM*	i	i	/
Cc1ccccc1C(=O)Nc1ccc(S(=O)(=O)N2CCC(c3nc4ccccc4s3)CC2)cc1	20%	i	i	/
O=C(NCc1ccc(Cl)cc1)c1ccc2c(c1)N(Cc1ccccc1F)C(=O)c1ccccc1S2=O (stereo not drawn)	0%	28µM*	i	/
Cc1ccc(-n2c(-c3ccccc3)nsc2=NC#N)cc1	/	/	/	-6%
COc1ccc(S(=O)(=O)c2cn(C)c3cc(N4CCCCCC4)c(F)cc3c2=O)cc1	16%	i	i	/
O=C(COCc1cc(-c2cccs2)on1)N1CCN(c2ccc(F)cc2)CC1	16µM*	i	i	/
C#CCOCCOCCOCCNc1nc(N2CCN(C(=O)CCCCCCCCCCNC(=O)Cn3cc(C[C@@H](C)O)nn3)CC2)nc(N2CCN(C(=O)CCCCCCCCCCNC(=O)[C@H](CCCN=C(N)N)n3cc(C[C@@H](C)CC)nn3)CC2)n1	-10%	11µM*	i	-58%
CCOc1ccc(NC(=O)CC2C(=O)N(c3cccc(C)c3)C(=O)N2CCC2=CCCCC2)cc1 (stereo not drawn)	-24%	35µM*	i	/
Cc1nc2ccc(S(=O)(=O)CCC(=O)Nc3ccc(C)c(C)c3)cc2s1	6%	i	i	/
CCOC(=O)Cn1c(CN(Cc2ccccc2)Cc2ccccc2)nc2c1c(=O)n(C)c(=O)n2C	22µM*	?	i	1%
CCN(CC)c1ccc2c(C)c(Cl)c(=O)oc2c1	-11%[9.22 µM]	i	i	-5%
CC1C2CCC(C2)C1OC(=O)c1ccccc1C(=O)O (stereo not drawn)	5%	i	i	13%
CC(C)OC(=O)c1cc(Cl)c(=O)n(Cc2ccc(Cl)cc2Cl)c1	25µM*	i	i	3%
O=C(COc1ccccc1C(=O)Nc1ccccc1F)Nc1ccc(Br)cc1	/	/	/	-11%
SMILES	TDP43 rescue	FUS yeast rescue	Abeta yeast res	aSyn yeast inh
Oc1c(C(c2ccccn2)N2CCC(Cc3ccccc3)CC2)cc(Cl)c2cccnc12 (stereo not drawn)	19%[9.22 µM]	25µM*	i	-4%
CCn1c(C)cc(C(=O)CSc2nnnn2C2CCCC2)c1C	20µM*	/	i	1%
Cc1ccc2oc(=O)c3cnn(CC(=O)N4CCN(c5cc(Cl)ccc5C)CC4)c3c2c1	27%	i	i	/
Cc1ccc(S(=O)(=O)CCC(=O)c2ccc(O)cc2O)cc1	14µM*	i	i	7%
CCC1CCc2sc(C(=O)N(C)CC(=O)Nc3ccc(N4CCOCC4)cc3)cc2C1 (stereo not drawn)	8.9µM*	i	i	6%
CCCCCC/C=N/Nc1nnc(Cc2ccccc2)c(=O)[nH]1	20µM*	i	i	-4%
Cc1ccccc1NC(=O)c1cc2c(-c3ccccc3)nn(-c3ccccc3)c2s1	26%	i	i	-1%
O=S(=O)(NCC(c1cccs1)S(=O)(=O)c1ccccc1)c1ccc(F)cc1 (stereo not drawn)	3.5µM*	i	i	/
CN1C(=O)CC(c2ccco2)Sc2ccccc21 (stereo not drawn)	3%	?	i	-1%
COc1cccc(-c2nc(SCC(=O)Nc3ccc4c(c3)OCO4)c(-c3ccccc3)[nH]2)c1	22µM*	?	i	/
Cc1cc(C)c2c(c1)c(C)cc1nnc(SCc3ccccc3C#N)n12	?	i	i	/
COC(=O)[C@@]1(Cc2ccc(F)cc2)[C@H]2c3cc(C(=O)N(C)C)n(CCc4c[nH]c5ccc(O)cc45)c3C[C@H]2CN1C(=O)c1ccccc1	28%	16µM*	i	-1%
Cc1ccc(C)c(OCCC(=O)Nc2ccc3c(c2)OCO3)c1	11µM*	/	i	-8%
N#Cc1cccc2c1-c1ccccc1/C2=N/NC(N)=S	11µM*	i	i	-8%
COCCNC(=O)[C@@H]1CSC2c3ccc(OC)c(OC)c3C(=O)N21 (stereo partly drawn)	2.8µM*	i	i	-4%
O=C(N/N=C/c1c[nH]c2ccc(Br)cc12)c1ccn(Cc2ccc(Cl)cc2Cl)n1	20%	28µM*	i	2%
Cc1cc(Cl)ccc1C1=CC(=O)C[C@H](c2ccc(F)cc2)C1	14µM*	i	i	-10%
Clc1ccc2nc(Nc3ccccc3Cl)nc(-c3ccccc3)c2c1	19%	i	i	/
Cc1cc(Nc2cccc(Cl)c2)nc2ccc(NC(=O)c3cccnc3)cc12	24%	i	i	/
CCOc1ccc(-c2nnc3ccc(SCC(=O)N4CCCCC4)nn23)cc1	14%	i	i	1%
COc1ccccc1CNC(=O)C(C)n1c(=O)cc(-c2ccccc2)c2c(C)nn(C)c21 (stereo not drawn)	16µM*	?	i	/
Cc1ccccc1NC(=O)Cn1cc(S(=O)(=O)N2CCCC2)c(S(=O)(=O)N2CCCC2)c1	13%	i	i	/
O=C(COC(=O)C1CCCCC1)Nc1ccccc1OC(F)F	13µM*	i	i	7%
O=C(NCc1ccco1)c1noc2c1CCCC2	-9%	i	i	0%
O=S(=O)(NCCc1ccccc1)c1ccc(N2CCCCS2(=O)=O)cc1	6%[9.22 µM]	i	i	/
COc1ccc(OC)c(Nc2nc(-c3sc(C)nc3C)cs2)c1	22µM*	i	i	8%
O=C(c1ccc(F)cc1)N1CCC(c2nc3ccccc3o2)CC1	29%	i	i	/

Bioassay records as filed in PubChem.
